According to PubChem BioAssay:
Inconclusive results are not listed. Active and inactive are the calls of the source.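 How the source made its calls, unless noted: active means viability at or under a set limit in both replicates, limit being median viability minus 3 SD (cut at about 48% in these data, passing the limit was not always enough); inconclusive means at or under the limit in just one replicate; inactive means at or above the limit in both replicates.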

Tests used:
[1] = Her2 expression decrease, cell viability multiplex – SKBR3 breast tumor cells, AlphaScreen, ATP viability, primary screen (AID 461;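 active means Her2 level under about 52% in both replicate screens, with viability over 70% of control, limit read from the data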;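 on Her2 level: lower value means less Her2 protein in the cells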;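 on viability: percent of carrier control wells set as 100% viability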); conditions: SKBR3 Her2 protein level, 18-24 h, measured here: SKBR3 viability, ATP luminescence, at 10 µM
[2] = target: Receptor tyrosine-protein kinase erbB-2 (Homo sapiens) (UniProt P04626); assay: as above; conditions: 18-24 h, at 10 µM, stronger effect = lower value
Chain of Receptor tyrosine-protein kinase erbB-2 (Homo sapiens) (P04626 whole entry, looked up): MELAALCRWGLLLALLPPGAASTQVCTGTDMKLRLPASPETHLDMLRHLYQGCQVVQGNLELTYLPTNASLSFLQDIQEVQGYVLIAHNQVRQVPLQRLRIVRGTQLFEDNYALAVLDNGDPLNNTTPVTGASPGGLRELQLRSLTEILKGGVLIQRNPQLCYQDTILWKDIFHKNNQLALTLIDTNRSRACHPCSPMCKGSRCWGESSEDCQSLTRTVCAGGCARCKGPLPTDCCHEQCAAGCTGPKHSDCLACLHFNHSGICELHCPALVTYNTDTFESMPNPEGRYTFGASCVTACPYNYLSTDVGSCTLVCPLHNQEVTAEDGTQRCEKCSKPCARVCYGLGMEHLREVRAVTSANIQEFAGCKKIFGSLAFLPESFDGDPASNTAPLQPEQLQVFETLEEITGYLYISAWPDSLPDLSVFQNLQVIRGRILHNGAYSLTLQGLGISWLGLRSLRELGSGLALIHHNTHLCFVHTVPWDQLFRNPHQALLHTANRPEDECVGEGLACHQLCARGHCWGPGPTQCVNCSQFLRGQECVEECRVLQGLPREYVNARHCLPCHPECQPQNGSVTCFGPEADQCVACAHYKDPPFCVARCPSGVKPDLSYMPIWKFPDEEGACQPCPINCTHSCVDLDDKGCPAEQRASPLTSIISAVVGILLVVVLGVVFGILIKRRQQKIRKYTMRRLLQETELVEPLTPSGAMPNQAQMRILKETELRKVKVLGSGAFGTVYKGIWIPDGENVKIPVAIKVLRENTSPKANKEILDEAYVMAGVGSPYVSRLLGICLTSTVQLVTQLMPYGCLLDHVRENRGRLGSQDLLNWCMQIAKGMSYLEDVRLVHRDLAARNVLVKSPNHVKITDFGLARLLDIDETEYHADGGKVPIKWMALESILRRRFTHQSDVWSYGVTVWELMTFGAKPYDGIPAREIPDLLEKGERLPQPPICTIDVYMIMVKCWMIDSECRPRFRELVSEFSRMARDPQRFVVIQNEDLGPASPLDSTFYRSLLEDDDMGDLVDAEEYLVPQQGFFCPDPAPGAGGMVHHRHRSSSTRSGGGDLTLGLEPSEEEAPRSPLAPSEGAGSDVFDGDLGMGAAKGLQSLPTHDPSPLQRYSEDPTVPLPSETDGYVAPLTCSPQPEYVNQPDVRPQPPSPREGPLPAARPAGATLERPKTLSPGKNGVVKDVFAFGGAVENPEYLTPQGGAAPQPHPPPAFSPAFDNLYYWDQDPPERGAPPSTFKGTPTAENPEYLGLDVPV

[3] = reduced viability of SK-BR-3 breast cancer cells – cell-based, 24 h, human, pilot screen (AID 572;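 active means viability at or below 10% of carrier control in both of two separate runs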;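 further: compound exposure lasted between 18 and 24 h rather than exactly 24 h; 100% = carrier-treated control wells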); conditions: SK-BR-3 viability, CellTiter-Glo luminescence, at 10 µM, stronger effect = lower value
[4] = HUVEC growth inhibition – cell-based, human, primary screen (AID 575;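 active means viability at or below 30% in both replicate assays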;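 further: 100% = median of untreated cell wells with 0.1% DMSO on each plate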); conditions: HUVEC proliferation, CellTiter-Glo luminescence, 72 h; at 10 µM; stronger effect = lower value
[5] = H69AR cell proliferation blockers – human, duplicate replicates, primary screen (AID 580); conditions: H69AR lung tumor cells viability, ATP luminescence, 72 h; at 10 µM; stronger effect = lower value;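 further: 100% = mean luminescence of untreated wells and 0% = no signal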
[6] = MRP1 drug-resistance reversers in H69AR cells – cell-based, doxorubicin co-treatment, pilot screen (AID 601;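 active means viability loss from added drug above about 55%, and viability with drug at most 40%, in both replicates, limit read from the data, passing the limit was not always enough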); conditions: CellTiter-Glo, 72 h, at 10 µM; for differential viability (reversal): stronger effect = higher value
[7] = yeast transport mutant growth inhibition pilot in 384-well plates, post-Golgi transport modulator project (AID 636; in the data active means inhibition above about 31%); conditions: absorbance 615 nm, about 18 h, stronger effect = higher value
[8] = growth suppression of yeast trafficking mutant, preliminary HTS, modulators of trafficking downstream of Golgi apparatus project, 1536-format plate, OD 615 nm (AID 637; in the data active means inhibition above about 30%); conditions: yeast transport mutant growth, absorbance 615 nm, 18 h; stronger effect = higher value
[9] = S. cerevisiae growth inhibition in permissive medium (OD615), pilot counter-assay for S. cerevisiae lifespan shortening project, permissive growth control (AID 705;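 active means growth inhibition above 25% in both replicates, a cutoff set 3 SD above the mean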); conditions: OD615, 24 h, at 10 µM, stronger effect = higher value
[10] = S. cerevisiae growth inhibition in restrictive medium, OD615, pilot screen, restrictive growth control, yeast lifespan reduction project (AID 706;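 active means growth inhibition above a set limit, 3 SD over mean compound inhibition, in both replicates, cut at about 43% in these data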;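 further: modified DeaD lifespan yeast strain shifted to restrictive glucose medium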); conditions: OD615, 48 h, at 10 µM, stronger effect = higher value
[11] = doxorubicin toxicity protection in MRP-1 cells – H69AR cells, CellTiter-Glo, duplicate, MRP-1 activator project, pilot screen (AID 807;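 active means viability increase at or above a cutoff of the median across tested compounds plus 3 SD, cut at about 8.5% in these data, passing the limit was not always enough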;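 further: compound pretreatment 18-22 h then 72 h combined with doxorubicin; 0% = doxorubicin alone and 100% = vehicle without doxorubicin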); conditions: H69AR viability with doxorubicin, CellTiter-Glo luminescence; at 10 µM; stronger effect = higher value
[12] = viability of HCT116 without oncogenic beta-catenin – human colon tumor cells, pilot screen (AID 823;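 active means cell viability at or below a set limit in both duplicate runs, the limit being the all-compound median minus 4 SD, cut at about 23% in these data, passing the limit was not always enough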;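 further: 0% = wells killed by 20 µM Hyamine and 100% = untreated DMSO cell wells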); conditions: HCT116 beta-catenin knockout viability, CellTiter-Glo, 60 h; at 10 µM; stronger effect = lower value
[13] = viability of PTEN-null HCT116 cells – cell-based, HCT116 clonal line, CellTiter-Glo, pilot screen (AID 824;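 active means viability at or below 27.92% in each of two runs, the all-compound median minus 4 SD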;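 further: 0% = 20 µM Hyamine control and 100% = vehicle cell control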); conditions: HCT116 PTEN-deleted viability, 60 h, at 10 µM, stronger effect = lower value
[14] = RAM pathway blockade in budding yeast – dse1pr::URA3 reporter, 5-FOA selection, pilot screen (AID 869;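 active means inhibition over a set limit, the all-compound mean plus 3 SD, in both replicate runs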;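 further: 0% = DMSO wells with no growth and 100% = 10 µM 1-NA-PP1 with full growth; RAM network block rescues cells from 5-FOA so hits raise OD615 growth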); conditions: S. cerevisiae dse1pr::URA3 5-FOA growth, OD615, 2 d; at 10 µM; stronger effect = higher value; strain carries analog-sensitive mutant Cbk1 kinase
[15] = RAM signaling pathway blockade in yeast – S. cerevisiae, Pdr1DBD-CYC8 efflux-inhibited sensitized strain, primary screen (AID 1298;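 active means RAM network inhibition above 8.4% in each of two replicates, 3 SD over the compound average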;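 further: 0% = DMSO untreated cells without growth and 100% = 10 µM 1-NA-PP1 full growth; higher means more yeast growth rescued from 5-FOA killing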); conditions: S. cerevisiae cbk1-as DSE1-URA3 strain, 5-FOA growth OD615, 2 d; at 50 µM; stronger effect = higher value
[16] = H69AR cells + 2 uM doxorubicin, measured here: viability with 2 uM doxorubicin, stronger effect = lower value
[17] = H69AR cells, compound alone cytotoxicity

SMILES | viability [1] [%] | Her2 level [2] | viability [3] | viability [4] | viability [5] | differential viability (reversal) ([6]; H69AR cells + 2 uM doxorubicin) | viability [6, 16] [%] | viability [6, 17] [%] | inhibition [7] | inhibition [8] | growth inhibition [9] | growth inhibition [10] | viability increase [11] | viability [12] | viability [13] | inhibition [14] | RAM network inhibition [15]
CCCCCn1c(=O)[nH]c2cc(C(=O)NCCN3CCOCC3)ccc2c1=O | 99.5 | 88% (inactive) | 99.5% (inactive) | 114% (inactive) | 105% (inactive) | 16.1% (inactive) | 88.5 | 105 | -7.03% (inactive) | 0.33% (inactive) | -26.4% (inactive) | -10.6% (inactive) | -0.3% (inactive) | 92.5% (inactive) | 87.9% (inactive) | 1.83% (inactive) | 5.23% (inactive)
CC1(C(=O)NC2CCCCC2)CCC(=O)N1Cc1cccs1 (stereo not drawn) | 83 | 114% (inactive) | 83% (inactive) | 102% (inactive) | 85.3% (inactive) | -5.18% (inactive) | 90.5 | 85.3 | 2.31% (inactive) | 8.83% (inactive) | -4.46% (inactive) | -15.9% (inactive) | -0.4% (inactive) | 102% (inactive) | 93.7% (inactive) | 3.65% (inactive) | 1.09% (inactive)
COc1cccc(C2CC(=O)Nc3c2c(=O)n(C)c(=O)n3C)c1OC (stereo not drawn) | 98.5 | 101% (inactive) | 98.5% (inactive) | 93.8% (inactive) | 102% (inactive) | 15.2% (inactive) | 87 | 102 | 1.33% (inactive) | -4.75% (inactive) | -3.2% (inactive) | -1.43% (inactive) | 0.25% (inactive) | 98.9% (inactive) | 95.9% (inactive) | 2.06% (inactive) | 7.39% (inactive)
COc1ccc(CNc2oc(-c3ccccc3)nc2C#N)cc1 | 88.5 | 83.5% (inactive) | 88.5% (inactive) | 69.7% (inactive) | 103% (inactive) | 0.495% (inactive) | 102 | 103 | 4.27% (inactive) | -4.92% (inactive) | 0.305% (inactive) | 12.3% (inactive) | 2.09% (inactive) | 98.8% (inactive) | 98.6% (inactive) | 0.335% (inactive) | 4.07% (inactive)
O=C(c1ccc(=O)[nH]c1)N(Cc1ccco1)C1(C(=O)NC2CCCC2)CCCCC1 | 102 | 99.5% (inactive) | 102% (inactive) | 102% (inactive) | 104% (inactive) | 11.9% (inactive) | 91.7 | 104 | -7.81% (inactive) | -3.17% (inactive) | 2.31% (inactive) | -5.5% (inactive) | -2% (inactive) | 98.6% (inactive) | 100% (inactive) | -0.16% (inactive) | 1.35% (inactive)
COc1ccc(CCNC(=O)C2(C)CCC(=O)N2Cc2ccc3c(c2)OCO3)cc1OC (stereo not drawn) | 77.5 | 98% (inactive) | 77.5% (inactive) | 88.2% (inactive) | 92.8% (inactive) | 5.6% (inactive) | 87.2 | 92.8 | -2.69% (inactive) | -5.17% (inactive) | -13.9% (inactive) | -25.8% (inactive) | 0.26% (inactive) | 102% (inactive) | 97.5% (inactive) | 0.985% (inactive) | 1.36% (inactive)
CCOC(=O)N1CCC(N2C(=O)c3ccccc3C2Nc2cc(Cl)c(OC)cc2OC)CC1 (stereo not drawn) | 92.5 | 114% (inactive) | 92.5% (inactive) | 91.6% (inactive) | 78.2% (inactive) | 14% (inactive) | 64.2 | 78.2 | -4.8% (inactive) | 0.83% (inactive) | 3.33% (inactive) | 4.05% (inactive) | -4.45% (inactive) | 77.8% (inactive) | 76% (inactive) | 0.285% (inactive) | 3.54% (inactive)
CCOC(=O)C(CC)(CCC(=O)O)c1csc(N)n1 (stereo not drawn) | 99 | 98.5% (inactive) | 99% (inactive) | 101% (inactive) | 102% (inactive) | 7.83% (inactive) | 94.2 | 102 | -8.4% (inactive) | -2.74% (inactive) | -4.72% (inactive) | -9.94% (inactive) | -1.31% (inactive) | 96.8% (inactive) | 98.3% (inactive) | 0.94% (inactive) | -1.93% (inactive)
COC(=O)CN1C(=O)CC(C)(C)S(=O)c2ccccc21 (stereo not drawn) | 114 | 110% (inactive) | 114% (inactive) | 118% (inactive) | 99.3% (inactive) | 8.85% (inactive) | 90.4 | 99.3 | -4.4% (inactive) | 16.3% (inactive) | -14.5% (inactive) | -3.88% (inactive) | -0.45% (inactive) | 107% (inactive) | 99.7% (inactive) | 0.32% (inactive) | 2.09% (inactive)
